ChEMBL document CHEMBL3433997, “St. Jude Leishmania screening dataset” (2016)

target: Solute carrier family 2, facilitated glucose transporter member 1 (Homo sapiens) (UniProt P11166); experiment: ST_JUDE_LEISH: Cytotoxicity at 2uM final concentration against transgenic Leishmania Mexicana promastigotes LmGLUT1 that are glucose transport deficient and complemented with the human glucose transporter GLUT1. Activity is measured by DNA content using SYBR green in vitro; format: functional
Sequence (P11166 whole entry): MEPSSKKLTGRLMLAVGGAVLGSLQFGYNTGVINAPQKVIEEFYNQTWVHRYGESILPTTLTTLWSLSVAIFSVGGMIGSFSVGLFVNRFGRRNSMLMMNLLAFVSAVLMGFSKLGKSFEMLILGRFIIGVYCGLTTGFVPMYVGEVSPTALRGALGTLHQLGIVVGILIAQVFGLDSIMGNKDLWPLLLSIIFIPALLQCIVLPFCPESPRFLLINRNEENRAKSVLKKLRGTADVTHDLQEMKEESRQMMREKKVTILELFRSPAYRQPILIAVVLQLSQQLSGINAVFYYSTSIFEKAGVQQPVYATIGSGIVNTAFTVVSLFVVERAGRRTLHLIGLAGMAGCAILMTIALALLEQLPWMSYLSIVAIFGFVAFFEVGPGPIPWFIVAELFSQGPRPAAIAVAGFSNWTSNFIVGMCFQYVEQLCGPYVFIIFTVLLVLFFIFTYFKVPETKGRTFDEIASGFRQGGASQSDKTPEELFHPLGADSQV

Structure (SMILES)	inhibition
CN1CCN(c2ccnc3ccc(NC(=O)Nc4ccc5c(c4)CCCC5=O)cc23)CC1	0.37%
Cc1cc(C=C2SC(=Nc3ccccc3)N(C3CCCC3)C2=O)c(C)n1-c1ccc(Cl)cc1	0.96%
N=C(N)c1ccc2[nH]c(SCc3ccccc3)nc2c1	1.18%
COc1ccc(Cn2c(Nc3cccc(C(F)(F)F)c3)nc3cc(C(=O)NCCN4CCCC4)cnc32)cc1Cl	13.2%
CC(C)Oc1cccc(-c2ccc(C(=O)NCC3CCCN(Cc4cccc(C(F)(F)F)c4)C3)s2)c1 (stereo not given)	-1.06%
CCC(C)(C)n1c(C)cc2c3c(N)nc(N)nc3ccc21	71.7%
C=CCOC(=O)N1CCC(CNCc2ccc(-c3ccc(-c4nc5cc(C(F)(F)F)ccc5[nH]4)cc3)cc2)C1 (stereo not given)	3.5%
O=C(Nc1ccc2nccc(N3CCN4CCC[C@H]4C3)c2c1)c1ccc(Cl)c(Cl)c1	1.13%
NC1=NC(c2ccccc2)(c2ccccc2)C(=O)N1CC1CCC1	0.06%
CCCCCN(C(=O)Nc1cc(C(F)(F)F)cc(C(F)(F)F)c1)C(C)c1nc2ccccc2c(=O)n1CC (stereo not given)	-0.28%
Cc1[nH]cc(Br)c(=O)c1-c1ccc(Oc2ccc(OC(F)(F)F)cc2)cc1	3.93%
COc1cc(C=NNc2cc(C)nc3c(OC)cccc23)cc(OC)c1OC	7.21%
COc1ccc(C(=O)N2CCC3(CC2)C(=O)N(CC(=O)NCC2CCCCC2)CN3c2ccccc2)cc1	3.99%
CS(=O)(=O)CCNCc1cccc(-c2cc3c(Nc4ccc(OCc5ccccc5)cc4)ncnc3cn2)c1	13.7%
Cc1onc(-c2ccc(Cl)cc2)c1-c1ccnn1S(=O)(=O)c1ccc(Cl)cc1	-0.16%
O=C(NCCN1CCCCC1)c1ccc(Nc2nccc(Nc3ccc(Oc4ccccc4)cc3)n2)cc1	7.53%
COc1ccc(C(=O)CCC(=O)N(Cc2ccc(-c3ccc(CNCc4cccnc4)cn3)cc2)C2CCN(Cc3ccccc3)CC2)cc1F	3.47%
COc1ccc2nccc(NCC3(O)CCC(NCc4cc5c(cn4)OCCO5)CC3)c2n1 (stereo not given)	-1.99%
CC(C)(CNCc1cc(Cl)cc(Cl)c1)c1nc(-c2ccnc(N)n2)c(-c2ccc(Cl)c(O)c2)[nH]1	-0.09%
Cc1cc(C)cc(-n2c(C)cc(/C=C3\SC(=Nc4ccc(Cl)cc4)NC3=O)c2C)c1	5.26%

Structure (SMILES)	inhibition
COC(=O)c1cc(NC(=O)Nc2ccc(Cn3ncc(N4CCCNCC4)c(Cl)c3=O)cc2)cc(C(=O)OC)c1	0.7%
CCOc1c(CNCCCNc2cc(O)c3ccccc3n2)cc(Br)cc1OC	7.77%
CCC(C)CC(=O)Nc1ccc(OC)c(S(=O)(=O)N[C@@H]2CCN(C#N)C2)c1 (stereo not given in full)	-0.28%
CCN1CCN(c2cc(C)c3cc(NC(=O)c4cccc(Cl)c4)ccc3n2)CC1	7.2%
C[C@H](Cc1ccc(OCCCCCOc2ccc(C[C@@H](C)NC[C@H](O)c3cccc(Cl)c3)cc2)cc1)NC[C@H](O)c1cccc(Cl)c1	106%
CC(C)c1ccc(NC(=O)c2ccc(CN3CCCN(Cc4cccc(O)c4)CC3)cc2)cc1	2.95%
CCCCC1=CC2C(=O)C(C(=O)OC)=CN=C2C=C1OCc1ccccc1 (stereo not given)	-0.41%
c1cc(CNCCc2ccncc2)cc(-c2ccc(-c3nc4ccccc4[nH]3)s2)c1	0.32%
OC1(c2ccccc2)CCN(Cc2cccc(-c3c[nH]c4nc(NC5CCCC5)ncc34)c2)C1 (stereo not given)	3.82%
N#Cc1ccc2c(c1)CN(CCCCNC(=O)c1ccc(-c3ccccc3)cc1)CC2	3.14%
CCCc1cc(C(=O)N[C@@H](Cc2ccccc2)[C@H](O)CNC(C)(C)c2cccc(OC)c2)c(F)c(N2CCCC2=O)c1	9.67%
Cc1cc(NCCC(=O)NCCOc2ccccc2)nc(NCc2ccccc2C)n1	3.15%
Cn1nc(-c2ccc(NC(=O)Nc3cc(C(F)(F)F)ccc3F)cc2)c2cnc(NCCCCN3CCCC3)nc21	3.73%
OC(CNCc1ccccc1)c1cc(OCc2ccccc2)cc(OCc2ccccc2)c1 (stereo not given)	-0.14%
N#Cc1cc(C(=O)c2cc(Cl)ccc2O)cn(-c2cc(Cl)cc(Cl)c2)c1=O	2.16%
NC1=NC(CCc2ccccc2)N(c2ccccc2)C(N)=N1 (stereo not given)	10.1%
O=C(Nc1cccc(CN2CCN(C(=O)c3cccc(F)c3)CC2)c1)c1ccco1	2.27%
O=C(Nc1ccc2ccccc2c1)N(CCCn1ccnc1)Cc1csc(-c2ccc(CNCc3ccccc3)cc2)n1	-0.95%
COc1cc2nc(N3CCC(CNC(=O)c4cc5ccccc5s4)CC3)nc(N)c2cc1OC	11.8%
O=C(Nc1ccc(I)cc1)Nc1ccc(Cn2ncc(N3CCCNCC3)c(Cl)c2=O)cc1	-2.09%
